# Screens as filed in PubChem.
# HT1080-NT tox: kills 2HG-producing HT-1080-NT fibrosarcoma cells; Potency, µM (series often up to 46.1 µM), inactives show at the highest dose activity, negative = less viability, usual class: cytotoxic; AID 686970; 1.6% of 360,000 active; HT-1080-NT fibrosarcoma viability, CellTiter-Glo ATP luminescence, 48 h;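 note: NT is the 2HG producing partner of a matched IDH1 knockdown line; 0% = DMSO-treated cells and -100% = media-only wells without cells; nearly all actives have a fitted effect of over 55% in size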
#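 HT-1080-NT fibrosarcoma cells (2HG-overproducing), 750 cells/well in RPMI with 5% FBS, dosed after 2 h and incubated 48 h at 37C. CellTiter-Glo luminescence normalized to DMSO and no-cell wells; concentration-response curves fitted and classed.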
# ATXN2 expr inh: ATXN2 expression inhibition; Potency, µM (titrated, usually from 57 µM), without a hit: at the top dose activity change, negative = inhibition, usual class: inhibitors; AID 1745845; 0.72% of 360,000 active; HEK-293 ATXN2-luciferase reporter, luminescence, 24 h; note: % is set by controls: 0 for no effect and ±100 for the full control effect; nearly all actives have a fitted effect of over 55% in size
#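 ATXN2-luciferase reporter cells (luciferase flanked by upstream and downstream ATXN2 gene portions) were treated 24 h at 37 °C with compounds at up to 57 uM. SteadyGlo luminescence gave expression; GF-AFC fluorescence gave viability.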
# ATXN viability: reduces viability in counter-screen for ATXN expression inhibitors. S2 cells (HEK-293 line with an ATXN2-luciferase reporter) viability, CellTiter-Fluor protease fluorescence, 24 h. AID 651635. 0.49% of 400,000 active. Potency, µM (top dose mostly 56.7 µM), usual class: cytotoxic; note: nearly all actives have a fitted effect of over 40% in size
# KB-V1 MDR tox: KB-V1 MDR subline cytotoxicity; KB-V1 MDR cells viability, CellTiter-Glo, 72 h; Potency, µM (highest dose often 46.1 µM), usual class: cytotoxic; 3.4% of 400,000 active; AID 1347076; note: % is set by controls: 0 for no effect and ±100 for the full control effect; nearly all actives have a fitted effect of over 60% in size
#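 Cytotoxicity via CellTiter-Glo luminescence after 72 h compound exposure at 37 degrees C. Cells: drug-selected KB-V1 line, DMEM phenol-red free plus 10% FBS. Compounds tested at multiple concentrations; normalized data fitted to concentration-effect curves.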
# HT1080 IDH1KD tx: kills HT-1080 cells with IDH1 knockdown; 2% of 360,000 active; AID 686971; Potency, µM (titrated, usually from 46.1 µM), for inactives: top-dose activity, negative = toxicity, most hits filed as cytotoxic; HT-1080 IDH1 knockdown viability, ATP luminescence, 48 h;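 note: 0% = DMSO wells and -100% = cell-free medium wells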
#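 IDH1KD HT-1080 cells, 750/well, RPMI + 5% FBS; compound pinned after 2 h settling; 48 h, 37 °C; CellTiter-Glo luminescence; % activity normalised to DMSO and no-cell wells; curves fitted, classed by r2 and efficacy.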
# KB-3-1 tox: KB-3-1 parental cell cytotoxicity | KB-3-1 viability, CellTiter-Glo ATP luminescence, 72 h | Potency, µM (titrated, usually from 46.1 µM), actives largely listed as cytotoxic | 1.4% of 400,000 active | AID 1347075; note: % is set by controls: 0 for no effect and ±100 for the full control effect; nearly all actives have a fitted effect of over 60% in size
#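 Luminescent ATP read-out (CellTiter-Glo) measures survival of drug-naive KB-3-1 cells after 72 h compound exposure at 37 °C. Titration series was screened from lowest to highest concentration, with DMSO vehicle plates as background controls.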
# * marks the source's active call; other numbers are inactive results; i = inactive; ? = inconclusive; . = not tested or not shown. Rows were chosen to be rich in hits. Some 6.2% of all compounds tested hit in one or more screens of this group. Calls come from the whole dose curve; as a rule, active = well fitted curve in the direction sought with a large enough effect; inconclusive = small, poorly fitted or top-dose-only effect, or another doubt; inactive = no such curve, though single readings can be large; an effect the other way counts as inactive or inconclusive. Potency is the fitted concentration of half-maximal effect.
SMILES,HT1080-NT tox,ATXN2 expr inh,ATXN viability,KB-V1 MDR tox,HT1080 IDH1KD tx,KB-3-1 tox
Clc1ccc2nc(N3CCNCC3)nc(-c3ccccc3)c2c1,-10.5%,?,i,18.4µM*,19.6%,?
O=C1CC2(CCCC2)CC(=O)N1,.,7.8%,i,.,.,.
Cc1c(Br)cnc2ccccc12,.,.,.,i,.,i
CC(=O)Nc1ccc(NC(=O)C2(C)Cc3c(-c4cccc(NC(C)=O)c4)ccnc3O2)cc1 (configuration not stated),26.0%,-2.8%,i,i,2.5%,i
Cc1c(C(=O)O)c(O)cc2c1C(=O)c1c(O)c([C@@H]3O[C@H](CO)[C@@H](O)[C@H](O)[C@H]3O)c(O)c(O)c1C2=O,-29.6%,0.0%,17.8µM*,i,-21.2%,i
CC(C)C1(C)NC(c2ccc3c(c2)OCO3)=CC(c2ccccc2O)N1 (configuration not stated),.,.,.,i,.,i
CCc1cc[n+](CC(=O)c2ccc(F)cc2)cc1C(=O)O,.,.,.,i,.,i
O=C(NC(c1ccc(F)cc1)c1ccc2ccccc2n1)C1CCN(Cc2ccc(Oc3ccccc3)cc2)CC1 (configuration not stated),-59.8%,-32.5%,i,i,?,?
COc1ccc(C=C(C(=O)c2ccccc2)c2ccccc2)cc1,-30.9%,3.6%,i,?,-0.7%,?
COc1ccccc1CNc1ccc(-c2nc(-c3cccc(C)c3)no2)cc1[N+](=O)[O-],.,-4.5%,i,i,.,i
C/C(=C\C(=O)c1ccc(F)cc1)Nc1ccc(N2CCOCC2)cc1,-2.9%,-10.1%,?,20.6µM*,1.6%,i
CCC1CN(CCNC(=O)c2cccc(N3CCCC3=O)c2)Cc2cc(OC)ccc2O1 (configuration not stated),.,.,i,.,.,.
CCOc1cc(/C=C2\COc3ccccc3C2=O)cc(Br)c1OCC(=O)N(C)C,18.4µM*,22.4µM*,.,?,13µM*,?
CCCn1c(NCc2cc(OC)ccc2OC)nc2ccccc21,0.4%,33.8%,i,4.11µM*,6.4%,i
CN(C(=O)CN1CCN(c2cc(-c3ccc(-c4ccccc4)cc3)ncn2)CC1)c1ccccc1,14.6µM*,?,?,i,13µM*,?
ON=C1c2cc(OCCN3CCCCC3)ccc2-c2ccc(OCCN3CCCCC3)cc21,20.6µM*,?,?,?,23.1µM*,?
O=C(Nc1ccc(N2CCN(C(=O)c3ccco3)CC2)cc1)c1cc(Br)ccc1Cl,?,?,.,2.06µM*,?,?
COc1ccccc1-n1cc(CN2CCc3onc(-c4ccc(Br)cc4)c3C2=O)nn1,-22.4%,.,.,?,-21.9%,i
CCN(CC)CCCCNc1nc2cc(Cl)c(Cl)cc2nc1-c1ccc(-c2cccs2)s1,.,21.7µM*,.,.,.,.
O=C(NCCCOc1cccc(CN2CCCCC2)c1)c1ccc(Cl)c(Cl)c1,20.6µM*,-20.9%,i,i,23.1µM*,i
COc1cc(-c2n[nH]c(=S)n2-c2cccc(C(F)(F)F)c2)cc(OC)c1OC,8.7%,2.3%,i,23.1µM*,9.1%,i
Cc1ccc(NC(=O)C(c2ccccc2)N2CCN(CC(=O)NC3CC3)CC2)cc1Cl (configuration not stated),2.2%,-28.0%,i,i,1.1%,i
c1ccc2c(c1)CCc1c(-c3ccncc3)n[nH]c1-2,6.4%,.,i,14.6µM*,0.0%,13µM*
CCOc1ccc(-c2ccc(SC)nn2)cc1,16.4µM*,?,i,11.6µM*,23.1µM*,?
CCOCc1c(C(=O)Nc2cc(OCC)c(N3CCOCC3)cc2OCC)oc2ccccc12,-1.9%,6.5%,i,i,10.0%,i
SMILES,HT1080-NT tox,ATXN2 expr inh,ATXN viability,KB-V1 MDR tox,HT1080 IDH1KD tx,KB-3-1 tox
CC1CCN(C(=O)CN2CCSc3ccccc32)CC1,.,8.6%,?,i,.,i
COc1ccc(OC)c(Nc2cc(C)nc3nc(C)nn23)c1,-10.5%,-2.1%,i,20.6µM*,-20.9%,7.31µM*
CC(C)(C)c1csc(NC(=O)Cc2ccc(S(=O)(=O)N3CCOCC3)s2)n1,-19.0%,-22.5%,i,?,?,i
O=S(=O)(c1ccc(Oc2ccc(F)c(Cl)c2)nc1)N1CCOCC1,-0.1%,3.9%,i,23.1µM*,-3.8%,i
Cc1nc2cc(-c3sccc3-n3cccc3)nn2c(C)c1C,12.7%,21.4%,?,16.4µM*,8.7%,i
O=C(Nc1ccc(Oc2ccccc2)cc1)C1CCN(S(=O)(=O)c2ccccc2)CC1,.,-33.9%,?,6.51µM*,.,?
Cc1ccc2nc3sc(C(=O)N4CCCc5ccccc54)c(N)c3cc2c1,-2.5%,5.9%,i,6.51µM*,1.9%,?
CCOc1ccc(OCc2ccc(C(=O)N3N=C(C(F)F)CC3(O)C(F)F)o2)cc1 (configuration not stated),?,5.5%,i,16.4µM*,?,i
CCC(=O)N1CCc2cc(CNC(=O)Nc3ccc(OC)cc3OC)ccc21,.,-1.3%,i,i,.,i
COc1ccccc1CNC(=O)c1cc(S(=O)(=O)N2CCN(c3ccccc3)CC2)ccc1Cl,-12.8%,-9.9%,?,4.61µM*,-12.1%,i
Cc1cccc(N=C2NN=C(c3c(C)[nH]c4ccccc34)CS2)c1,?,28.2µM*,?,?,18.4µM*,i
CC(C)CC1C(=O)N(Cc2cn(CCC3OCCO3)nn2)CCS(=O)(=O)N1Cc1ccc(-c2ccccc2)cc1 (configuration not stated),?,?,?,14.6µM*,-27.4%,?
CC(C)C(=O)N1CCN(c2c(Cl)cccc2[N+](=O)[O-])CC1,16.0%,0.5%,i,14.6µM*,8.8%,?
CCCCN1CC(c2nc3ccccc3n2CCCCOc2cccc(C)c2C)CC1=O (configuration not stated),.,?,?,18.4µM*,.,i
CCCOc1ccc(-c2nc(N3CCCCC3)c3ccccc3n2)cc1,.,6.6%,i,i,.,i
Cc1cccc(-c2ccc3c(c2)C2CC3CCN2C)c1 (configuration not stated),-15.2%,-9.8%,i,i,-3.7%,i
Cc1oc2ccc(OCC(N)=O)cc2c1C(=O)OC(C)C,-17.1%,-4.4%,i,?,-26.6%,23.1µM*
